Measurements from PubChem BioAssay (EPA / NIEHS).
“And” between values parts separate entries of the source, which are not always exact repeats. Identical values can stand only once. Results filed as inconclusive are left out. More than one record can exist for a structure, and the calls need not agree. The source made the active and inactive calls. How the source made its calls, unless noted: active means hit-call score of the fitted dose curve at least 0.9, where 1 is the maximum; inactive means score below 0.9.

Columns and labels:
[1] = BSK_LPS_PGE2: BioMAP Diversity Plus: LPS Assay for Prostaglandin E2 (PGE2) Biomarker Activity (AID 2283082); conditions: primary human HUVEC with PBMC; actives raise or lower the signal
How it was run: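 HUVEC plus human PBMC co-culture stimulated with LPS; secreted PGE2 quantified by ELISA 24 h after chemical dosing. Activity fitted bidirectionally against DMSO baseline; parallel SRB staining (0.1% SRB after 10% TCA fixation, 560 nm) flags overt cytotoxicity.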

[2] = read-out: Macrophage colony-stimulating factor (MCSF), CSF1 (gene 1435); assay: BSK_LPS_MCSF: BioMAP Diversity Plus: LPS Assay for Macrophage colony-stimulating factor (MCSF) Biomarker Activity (AID 2283083); conditions: primary human HUVEC with PBMC; actives raise or lower the signal
How it was run: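 Bidirectional fit versus DMSO of ELISA-measured M-CSF in co-cultured human umbilical vein endothelial cells and PBMC, sampled 24 h after dosing.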

[3] = read-out: Tissue Factor, F3 (gene 2152); assay: BSK_LPS_TissueFactor: BioMAP Diversity Plus: LPS Assay for Tissue Factor Biomarker Activity (AID 2283084); conditions: primary human HUVEC with PBMC; actives raise or lower the signal
How it was run: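 Read-out: CD142 ELISA, 24 h. System: LPS-driven human endothelial/PBMC co-culture. Analysis: up- or down-signal fitted against DMSO.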

[4] = read-out: Vascular cell adhesion molecule 1 (VCAM1), VCAM1 (gene 7412); assay: BSK_LPS_VCAM1: BioMAP Diversity Plus: LPS Assay for Vascular cell adhesion molecule 1 (VCAM1) Biomarker Activity (AID 2283086); conditions: primary human HUVEC with PBMC; actives raise or lower the signal
How it was run: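 Human umbilical vein endothelial cells co-cultured with PBMC and stimulated with LPS; VCAM-1 measured by ELISA 24 h after dosing. Bidirectional curve fitting against DMSO baseline; cytotoxicity tracked in parallel by SRB total-protein staining.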

CD38, CD38 (gene 952) = assay: BSK_SAg_CD38: BioMAP Diversity Plus: SAg Assay for CD38 Biomarker Activity (AID 2283087); conditions: primary human HUVEC with PBMC; actives raise or lower the signal
How it was run: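 Human HUVEC plus PBMC co-culture stimulated with superantigen; CD38 measured by ELISA 24 h after chemical dosing. Fluorescence read-out, bidirectional fit against DMSO; cytotoxicity tracked in parallel by SRB and Alamar Blue.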

CD40, CD40 (gene 958) = assay: BSK_SAg_CD40: BioMAP Diversity Plus: SAg Assay for CD40 Biomarker Activity (AID 2283088); conditions: primary human HUVEC with PBMC; actives raise or lower the signal
How it was run: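 Endpoint derived by fitting increases or decreases versus DMSO controls. CD40 is detected by fluorescence ELISA in a human vascular co-culture of endothelium and PBMC at 24 h.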

CD69, CD69 (gene 969) = assay: BSK_SAg_CD69: BioMAP Diversity Plus: SAg Assay for CD69 Biomarker Activity (AID 2283089); conditions: primary human HUVEC with PBMC; actives raise or lower the signal;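 on AC50: cell surface CD69 protein quantified by ELISA with fluorescence detection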
How it was run: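 HUVEC co-cultured with PBMC were dosed with chemical, and CD69 was measured by ELISA with fluorescence read-out 24 h later. Bidirectional curve fitting used DMSO as negative control and activity baseline.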

[5] = read-out: Monocyte Chemoattractant Protein-1 (MCP1), CCL2 (gene 6347); assay: BSK_SAg_MCP1: BioMAP Diversity Plus: SAg Assay for Monocyte Chemoattractant Protein-1 (MCP1) Biomarker Activity (AID 2283090); conditions: primary human HUVEC with PBMC; actives raise or lower the signal
How it was run: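 MCP-1 levels in the endothelial–PBMC SAg co-culture were quantified by ELISA at 24 h post-dosing; both increases and decreases versus DMSO scored. Cytotoxicity monitored by SRB total protein in parallel cultures.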

[6] = read-out: E-selectin (Homo sapiens) (UniProt P16581); assay: BSK_SAg_Eselectin: BioMAP Diversity Plus: SAg Assay for Eselectin Biomarker Activity (AID 2283091); conditions: primary human HUVEC with PBMC; actives raise or lower the signal
How it was run: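 Endpoint values derive from bidirectional fitting relative to DMSO, using ELISA-measured E-selectin in a human vascular co-culture (umbilical vein endothelium plus PBMC) sampled 24 h after dosing.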

[7] = BSK_SAg_PBMCCytotoxicity: PBMC Cytotoxicity Assessment in the BioMAP Diversity Plus: SAg Assay (AID 2283093); conditions: primary human HUVEC with PBMC;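 further: PBMC viability measured as Alamar Blue reduction fluorescence at 546/580 nm; fitted both ways against DMSO so a hit may be loss or gain of signal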;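 on AC50: PBMC superantigen activated with SEB plus TSST-1 one hour after compound addition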
How it was run: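 Human umbilical vein endothelial cells co-cultured with PBMC; PBMC (75,000/well) pre-treated with compound 1 h, then activated with SEB and TSST-1 (20 ng/mL final each) for 90 h. Alamar Blue added 6 h, fluorescence 546/580 nm; bidirectional fit versus DMSO.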

[8] = read-out: Interleukin-8 (IL8), CXCL8 (gene 3576); assay: BSK_SAg_IL8: BioMAP Diversity Plus: SAg Assay for Interleukin-8 (IL8) Biomarker Activity (AID 2283094); conditions: primary human HUVEC with PBMC; actives raise or lower the signal
How it was run: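 Human umbilical vein endothelial cells co-cultured with PBMC, stimulated with superantigen; IL-8 measured by ELISA 24 h after chemical dosing. Bidirectional fitting versus DMSO; SRB staining in parallel cultures tracks cytotoxicity.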

[9] = BSK_SAg_Proliferation: Cell Proliferation Assessment in the BioMAP Diversity Plus: SAg Assay (AID 2283095); conditions: primary human HUVEC with PBMC
How it was run: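 Human umbilical vein endothelial cells co-cultured with PBMC; sulforhodamine B total-protein staining (0.1% SRB after 10% TCA fixation, absorbance 560 nm) at 96 h in sub-confluent culture. Fitted bidirectionally against DMSO.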

[10] = BSK_SAg_SRB: Viability Assessment in the BioMAP Diversity Plus: SAg Assay (AID 2283096); conditions: primary human HUVEC with PBMC;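 further: cells read one day after compound addition; hits may be either gain or loss of signal compared with DMSO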
How it was run: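 Endothelial/PBMC primary human co-culture; compound 24 h; fix 10% TCA, stain 0.1% SRB, A560; protein content as cytotoxicity proxy; bidirectional curve fit, DMSO = baseline.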

[11] = read-out: Monokine induced gamma interferon (MIG), CXCL9 (gene 4283); assay: BSK_SAg_MIG: BioMAP Diversity Plus: SAg Assay for Monokine induced gamma interferon (MIG) Biomarker Activity (AID 2283092); conditions: primary human HUVEC with PBMC; actives raise or lower the signal
How it was run: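 HUVEC plus human PBMC co-culture, chemicals dosed and MIG (CXCL9) quantified by ELISA at 24 h. Bidirectional curve fitting against DMSO as negative control and baseline, so both gain and loss of signal count as activity.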

[12] = read-out: Tumor necrosis factor (Homo sapiens) (UniProt P01375); assay: BSK_LPS_TNFa: BioMAP Diversity Plus: LPS Assay for Tumour Necrosis Factor alpha (TNFa) Biomarker Activity (AID 2283085); conditions: primary human HUVEC with PBMC; actives raise or lower the signal
How it was run: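 Human umbilical vein endothelial cells co-cultured with PBMC and stimulated with LPS. TNFa was measured by ELISA 24 h after chemical dosing, fitted bidirectionally relative to DMSO.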

[13] = target: human CYP2C9, CYP2C9 (gene 1559) (UniProt P11712); assay: NVS_ADME_hCYP2C9: NovaScreen (NVS) CYP450-related Enzyme Activity (ADME) Assay for human CYP2C9 (AID 2283108; active means hit-call score of the fitted dose curve at least 0.9, where 1 is the maximum)
How it was run: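 Cell-free assay of recombinant human CYP2C9 produced in Sf9 cells, with enzyme activity read by fluorescence intensity 0.75 h after compound addition. Loss of signal versus an acetonitrile negative control indicates inhibition. Primary screen used 10 uM in duplicate; actives were retested in concentration series.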

Measured: AC50

E-selectin (Homo sapiens), sequence (P16581 whole entry, looked up): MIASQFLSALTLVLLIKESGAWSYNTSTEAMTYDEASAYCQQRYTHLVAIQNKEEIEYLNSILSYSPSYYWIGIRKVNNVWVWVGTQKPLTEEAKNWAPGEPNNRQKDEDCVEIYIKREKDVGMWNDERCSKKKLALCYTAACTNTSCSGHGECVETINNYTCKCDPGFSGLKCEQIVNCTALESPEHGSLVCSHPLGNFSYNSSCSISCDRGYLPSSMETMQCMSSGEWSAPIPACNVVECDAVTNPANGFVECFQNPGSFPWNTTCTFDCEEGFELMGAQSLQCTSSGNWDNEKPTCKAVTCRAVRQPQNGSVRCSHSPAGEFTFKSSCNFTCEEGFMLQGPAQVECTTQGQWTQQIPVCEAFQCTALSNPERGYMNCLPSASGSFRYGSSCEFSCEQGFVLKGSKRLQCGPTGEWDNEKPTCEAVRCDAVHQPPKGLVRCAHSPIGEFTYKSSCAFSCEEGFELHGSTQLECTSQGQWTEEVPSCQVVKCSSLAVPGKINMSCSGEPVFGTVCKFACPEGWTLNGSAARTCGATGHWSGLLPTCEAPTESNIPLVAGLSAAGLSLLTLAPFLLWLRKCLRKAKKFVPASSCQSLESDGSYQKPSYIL
Tumor necrosis factor (Homo sapiens), sequence (P01375 whole entry, looked up): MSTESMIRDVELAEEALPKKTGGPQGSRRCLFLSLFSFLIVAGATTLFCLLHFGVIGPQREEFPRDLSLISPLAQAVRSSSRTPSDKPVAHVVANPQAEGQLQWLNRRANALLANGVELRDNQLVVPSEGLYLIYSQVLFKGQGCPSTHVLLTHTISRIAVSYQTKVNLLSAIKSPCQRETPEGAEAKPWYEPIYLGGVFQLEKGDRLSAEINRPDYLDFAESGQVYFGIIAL
human CYP2C9, CYP2C9 (gene 1559), sequence (P11712 whole entry, looked up): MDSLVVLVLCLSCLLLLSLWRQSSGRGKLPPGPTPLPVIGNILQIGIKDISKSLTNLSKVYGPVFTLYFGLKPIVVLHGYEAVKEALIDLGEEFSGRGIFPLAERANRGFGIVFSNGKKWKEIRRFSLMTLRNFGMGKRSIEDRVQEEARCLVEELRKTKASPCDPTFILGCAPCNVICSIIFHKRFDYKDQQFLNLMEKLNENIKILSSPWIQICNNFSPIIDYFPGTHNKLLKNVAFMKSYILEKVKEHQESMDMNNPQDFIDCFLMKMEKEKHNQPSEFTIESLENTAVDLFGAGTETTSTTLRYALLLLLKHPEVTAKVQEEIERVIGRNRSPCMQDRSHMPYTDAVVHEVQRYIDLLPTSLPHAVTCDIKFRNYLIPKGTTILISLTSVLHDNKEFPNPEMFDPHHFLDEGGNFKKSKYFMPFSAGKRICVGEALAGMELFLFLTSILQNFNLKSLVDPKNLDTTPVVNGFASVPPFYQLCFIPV

O=C1OC[C@H](Cc2cccc(O)c2)[C@H]1Cc1cccc(O)c1
not listed: [11] | [12] | [13]
inactive: all other assays above

CC(=O)c1c(C)c([N+](=O)[O-])c(C(C)(C)C)c([N+](=O)[O-])c1C
not listed: [12] | [13]
inactive: all other assays above

C=C(C)[C@H]1CC=C(C)C(=O)C1
active: [13] 0.597 µM
not listed: [11]
inactive: all other assays above

CC1(C)CCC[C@]2(C)[C@H]3CCO[C@]3(C)CC[C@@H]12
inactive: [1] | [2] | [3] | [12] | [4] | CD38, CD38 (gene 952) | CD40, CD40 (gene 958) | CD69, CD69 (gene 969) | [5] | [6] | [8] | [10]
active: CD40, CD40 (gene 958) 36.6 µM | [6] 26.4 µM | [7] 31.8 µM and 33.4 µM | [9] 33.6 µM and 32.7 µM

CCCCCCC(CO)CCCC (centres undefined)
active: [9] 37.3 µM
inactive: [1] | [2] | [3] | [4] | CD38, CD38 (gene 952) | CD40, CD40 (gene 958) | CD69, CD69 (gene 969) | [5] | [6] | [7] | [8] | [9] | [10]

C1=CC2C3C=CC(C3)C2C1 (centres undefined)
not listed: [11] | [12] | [13]
inactive: all other assays above

CC(=O)C1(C)CC2=C(CCCC2(C)C)CC1C (centres undefined)
inactive: [1]
active: [2] 8.91 µM | [3] 10.1 µM | [4] 13 µM | CD38, CD38 (gene 952) 33 µM | CD40, CD40 (gene 958) 15.2 µM | CD69, CD69 (gene 969) 24.5 µM | [5] 23.6 µM | [6] 15.5 µM | [7] 12 µM | [8] 34.4 µM | [9] 9.65 µM | [10] 26.8 µM

CCCCN(CCCC)C(=O)N(CCCC)CCCC
inactive: [1] | CD38, CD38 (gene 952)
active: [2] 20 µM | [3] 20 µM | [4] 24.7 µM | CD40, CD40 (gene 958) 20 µM | CD69, CD69 (gene 969) 11.2 µM | [5] 20 µM | [6] 9.94 µM | [7] 11 µM | [8] 15.6 µM | [9] 7.83 µM | [10] 20 µM

CCN(CC)C(=O)N(CC)CC
not listed: [11] | [12] | [13]
inactive: all other assays above

COc1ccc(CCN2CCC(Nc3nc4ccccc4n3Cc3ccc(F)cc3)CC2)cc1
active: CD38, CD38 (gene 952) 5 µM | CD69, CD69 (gene 969) 5 µM | [7] 6.91 µM | [8] 2.39 µM | [9] 6.38 µM | [10] 5 µM
not listed: [11] | [12] | [13]
inactive: all other assays above

CS(=O)(=O)c1ccc(C2=C(c3ccccc3)C(=O)OC2)cc1
not listed: [11] | [12] | [13]
inactive: all other assays above

Clc1cc(Cl)c(-c2c(Cl)c(Cl)cc(Cl)c2Cl)cc1Cl
active: [2] 1.98 µM | [4] 3.5 µM | CD38, CD38 (gene 952) 15.6 µM | CD40, CD40 (gene 958) 16.3 µM | CD69, CD69 (gene 969) 10 µM | [6] 14.9 µM | [7] 17.4 µM | [8] 10 µM | [9] 14.3 µM
inactive: [1] | [3] | [5] | [11] | [10]
